Measured values reported in PubChem BioAssay (Tox21).
Several values for one entry are separate records, joined by “and”; a condition that tells them apart may be missing. Identical values can stand only once. Results filed as inconclusive are left out. A call without a number means that no potency is given here. Where a structure was tested more than once in an assay, its records may differ in their call. Activity calls are given as the source filed them. Unless noted, calls come from the whole dose curve; as a rule, active = well fitted curve in the direction sought with a large enough effect in the repeat runs; inconclusive = weak or mixed curves; inactive = no such curve, though single readings can be large; an effect the other way counts as inactive or inconclusive.

Assays:
[1] = qHTS assay to identify small molecule agonists of the vitamin D receptor (VDR) signaling pathway - cell viability counter screen (AID 743224); note: nearly all actives have a fitted effect of over 50% in size; note: potency is the fitted concentration of half-maximal effect
Procedure, shortened: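 Plated VDR-bla cells (4 h, 37C) received compound, incubated 16 h, then LiveBLAzer substrate 2 h RT; CellTiter-Glo added afterwards, luminescence read at 30 min.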

[2] = qHTS assay to identify small molecule antagonists of the vitamin D receptor (VDR) signaling pathway - cell viability counter screen (AID 743225); note: nearly all actives have a fitted effect of over 50% in size; note: potency is the fitted concentration of half-maximal effect
Procedure, shortened: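 VDR-bla HEK 293T cells, 4 h pre-incubation at 37C, then compound plus 1-alpha,25-dihydroxyvitamin D3 (3 nM final) for 16 h. After the beta-lactamase FRET read, CellTiter-Glo was added to the same wells; luminescence after 30 min at room temperature.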

[3] = qHTS assay to identify small molecule agonists of the NFkB signaling pathway (AID 1159509; active = well fitted curve in the direction sought with a large enough effect in the signal ratio in the repeat runs, not every such curve was filed as active; the % refers to the signal ratio; note: series mostly up to about 61 µM)
Procedure, shortened: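 After overnight attachment, reporter cells received test compounds, DMSO or positive controls and were incubated 5 hr at 37 C. FRET substrate was then added for 1.5 hr at room temperature before dual-emission fluorescence reading.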

[4] = qHTS assay to identify small molecule agonists of the NFkB signaling pathway - cell viability counter screen (AID 1159515; calls by dose curve; note: series mostly up to about 61 µM; nearly all actives have a fitted effect of over 55% in size)
Procedure, shortened: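 Using the same wells as the NFkB reporter read, ME-180 NFkB-bla cells given compounds for 5 hr were assessed for viability via CellTiter-Glo, with luminescence taken after a 30 min room-temperature incubation.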

[5] = qHTS assay to identify small molecule agonists of the endoplasmic reticulum stress response signaling pathway (AID 1159516; active = well fitted activation curve with a large enough effect in the signal ratio in the repeat runs, not every such curve was filed as active; the % refers to the signal ratio)
Procedure, shortened: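 An ESRE-bla HeLa cell assay: compounds were pin-transferred from DMSO onto overnight-plated cells and left 5 hr at 37 C. Substrate was then loaded for 2 hr at room temperature before reading fluorescence at 460 nm and 530 nm.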

[6] = qHTS assay to identify small molecule agonists of the endoplasmic reticulum stress response signaling pathway - cell viability counter screen (AID 1159517; calls by dose curve;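 note: HeLa cells carrying an ER stress response element beta-lactamase reporter; series mostly up to about 61 µM; nearly all actives have a fitted effect of over 50% in size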)
Procedure, shortened: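 Cells, HeLa ESRE-bla; density, 1,500/well; dosing, 5 hr at 37 C, 5% CO2; readout, CellTiter-Glo luminescence after 30 min RT.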

[7] = qHTS assay to identify small molecule antagonists of the retinoid-related orphan receptor gamma (ROR-gamma) signaling pathway - cell viability counter screen (AID 1159520); note: nearly all actives have a fitted effect of over 50% in size; note: potency is the fitted concentration of half-maximal effect
Procedure, shortened: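 Cytotoxicity was read from cellular ATP (CellTiter-Glo luminescence) after 16 hr at 37 C with 1 uM doxycycline induction. The inducer was added 2 hr after compound transfer to Tet-on ROR gamma CHO cells.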

[8] = biological target: Nuclear receptor ROR-gamma (Homo sapiens) (UniProt P51449); assay: qHTS assay to identify small molecule antagonists of the retinoid-related orphan receptor gamma (ROR-gamma) signaling pathway (AID 1159521; note: nearly all actives have a fitted effect of over 50% in size; note: potency is the fitted concentration of half-maximal effect)
Procedure, shortened: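 Tet-on RORγ CHO cells carrying a ROR response element–luciferase reporter were pretreated with compounds for 2 h, then induced with 1 uM (final) doxycycline hyclate for 16 h at 37 C. Antagonism was read as decreased ONE-Glo luminescence.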

[9] = qHTS assay to identify small molecule agonists of the AP-1 signaling pathway - cell viability counter screen (AID 1159525; calls by dose curve; note: nearly all actives have a fitted effect of over 55% in size)
Procedure, shortened: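 Luminescent ATP readout (Cell Titer Glo, 30 min RT), normalised to DMSO and tetra n-octyl ammonium bromide controls. Cells were ME-180 AP-1-bla in 0.5% dialyzed FBS Opti-MEM, with a 5 h, 37 °C compound exposure.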

[10] = qHTS assay to identify small molecule agonists of the AP-1 signaling pathway (AID 1159526; calls by dose curve)

SMILES	Potency [1]	Potency [2]	outcome [3]	Potency [4]	outcome [5]	Potency [6]	Potency [7]	Potency [8]	Potency [9]	outcome [10]
NNC(N)=S	32.1 µM (active)	inactive	inactive	inactive	inactive	inactive	inactive	inactive	inactive	
N[C@@H](Cc1ccc(N(CCCl)CCCl)cc1)C(=O)O	inactive	inactive	inactive	inactive	inactive	inactive	16.8 µM (active)	11.7 µM (active) and 13.3 µM (active)	inactive	inactive
NCc1cccnc1	inactive	inactive	inactive	inactive	inactive	inactive	inactive	inactive	inactive	inactive
O=C(O)C(F)(F)C(F)(F)C(F)(F)C(F)(F)C(F)(F)C(F)(F)C(F)(F)F	inactive		inactive	inactive	inactive	inactive	inactive	inactive	inactive	inactive
Brc1ccc(Oc2cc(Br)c(Br)cc2Br)c(Br)c1	inactive	inactive	inactive	inactive	inactive	inactive	inactive	inactive	inactive	inactive
CC(O)CCO (stereo not given)	inactive	inactive	inactive	inactive	inactive	inactive	inactive	inactive		inactive
CC(C)C(=O)OCC(C)(C)C(OC(=O)C(C)C)C(C)C (stereo not given)	inactive	inactive	inactive	inactive	inactive	inactive	inactive	inactive	inactive	inactive
C=CCN(CC=C)C(=O)C(Cl)Cl	inactive	inactive	inactive	inactive	inactive	inactive	inactive	inactive	inactive	inactive
CNC(=O)N(C)c1nnc(C(C)(C)C)s1	inactive	inactive	inactive	inactive	inactive	inactive	inactive	inactive	inactive	inactive
C#C[C@]1(O)CC[C@H]2[C@@H]3CCC4=CC(=O)CC[C@]4(C)[C@H]3CC[C@@]21C	inactive	inactive	inactive	inactive	inactive	inactive	inactive	inactive	inactive	inactive
Cc1ccccc1[N+](=O)[O-]	inactive	inactive	inactive	inactive	inactive	inactive	inactive	inactive		inactive
O=Cc1ccco1	inactive	inactive	inactive	inactive	inactive	inactive	inactive	inactive	inactive	inactive
C=CCc1ccc(OC)cc1	inactive	inactive	inactive	inactive	inactive	inactive	inactive	inactive	inactive	inactive
c1ccc(NNc2ccccc2)cc1	inactive	inactive	inactive	inactive	inactive	inactive	inactive	inactive	inactive	inactive
c1nc[nH]n1	inactive	inactive	inactive	inactive	inactive	inactive	inactive	inactive	inactive	inactive
Nn1cnnc1	inactive	inactive	inactive	inactive	inactive	inactive	inactive	inactive	inactive	inactive
S=C1NCCN1	inactive	inactive	inactive	inactive	inactive	inactive	inactive	inactive	inactive	inactive
COc1ccc(C=O)cc1	inactive	inactive	inactive	inactive	inactive	inactive	inactive	inactive	inactive	inactive
CCC(C)c1cc([N+](=O)[O-])cc([N+](=O)[O-])c1O (stereo not given)	inactive	inactive	inactive	inactive	inactive	inactive	inactive	inactive and 7.7 µM (active)	inactive	inactive
O=C(CCl)c1ccccc1	inactive	inactive	inactive	inactive	inactive	inactive	inactive and 61.1 µM (active)	inactive and 54.5 µM (active)	inactive	inactive
CC1(C)C(C=C(Cl)Cl)C1C(=O)OC(C#N)c1cccc(Oc2ccccc2)c1 (stereo not given)	inactive	inactive	inactive	inactive	inactive	inactive	inactive	inactive	inactive	inactive
CCC(C)c1ccc(O)cc1 (stereo not given)	inactive	inactive	inactive	inactive	inactive	inactive	inactive	inactive	inactive	inactive
Nc1cccnc1	inactive	inactive	inactive	inactive	inactive	inactive	inactive	inactive	inactive	inactive
O=S(=O)(Oc1ccc(Cl)cc1)c1ccc(Cl)cc1	inactive	inactive	inactive	inactive	inactive	inactive	inactive	inactive	inactive	inactive

SMILES	Potency [1]	Potency [2]	outcome [3]	Potency [4]	outcome [5]	Potency [6]	Potency [7]	Potency [8]	Potency [9]	outcome [10]
C=C(C)C(=O)OCC1CO1 (stereo not given)	inactive	inactive	inactive	inactive	inactive	inactive	inactive	inactive	inactive	inactive
OCC(O)CO	inactive	inactive	inactive	inactive	inactive	inactive	inactive	inactive	inactive	inactive
CCN(CC)N=O	inactive	inactive	inactive	inactive	inactive	inactive	inactive	inactive	inactive	inactive
CCCCOCCOP(=O)(OCCOCCCC)OCCOCCCC	inactive		inactive	inactive	inactive	inactive	inactive	inactive	inactive	inactive
Cc1cc(C)cc(C)c1	inactive	inactive	inactive	inactive	inactive	inactive	inactive	inactive	inactive	inactive
CCCCN(CCCC)N=O	inactive	inactive	inactive	inactive	inactive	inactive	inactive	inactive	inactive	inactive
CCCCCc1cc(O)cc(O)c1	inactive		inactive	inactive	inactive	inactive	inactive	inactive	inactive	
C#CCOS(=O)OC1CCCCC1Oc1ccc(C(C)(C)C)cc1 (stereo not given)	6.92 µM (active)	38.9 µM (active)	inactive	inactive	inactive	inactive	30.7 µM (active) and 54.5 µM (active)	1.94 µM (active) and 3.86 µM (active)	inactive	
Cc1cccc(N)c1N	inactive	inactive	inactive	inactive	inactive	inactive	inactive	inactive	inactive	inactive
C=C(C)[C@H]1Cc2c(ccc3c2O[C@@H]2COc4cc(OC)c(OC)cc4[C@@H]2C3=O)O1		inactive	inactive	inactive	inactive	inactive	inactive	34.8 nM (active) and 770 nM (active) and 10.6 nM (active)	inactive	inactive
CCCCNC(=O)n1c(NC(=O)OC)nc2ccccc21	inactive	inactive	inactive	inactive	inactive	inactive	inactive	inactive	inactive	inactive
CCCCC(CC)COC(=O)c1ccc(C(=O)OCC(CC)CCCC)c(C(=O)OCC(CC)CCCC)c1 (stereo not given)	inactive	inactive	inactive	inactive	inactive	inactive	inactive	inactive	inactive	inactive
Nc1ccc(Cl)cc1N	inactive and 43.6 µM (active)	inactive	inactive	inactive	inactive	inactive	inactive	inactive	inactive	inactive
O=P(O)(O)CCCl	inactive	inactive	inactive	inactive	inactive	inactive	inactive	inactive	inactive	inactive
COP(=S)(OC)Oc1ccc([N+](=O)[O-])cc1	inactive	inactive	inactive	inactive	inactive	inactive	inactive	inactive		inactive
Clc1nc(Cl)nc(Cl)n1	inactive	inactive	inactive	inactive	inactive	inactive	inactive	inactive		inactive
O=[N+]([O-])c1cccc2ccccc12	inactive	inactive	inactive	inactive		inactive	inactive	inactive	inactive	inactive
O=C(O)CC[N+](=O)[O-]	inactive	inactive	inactive	inactive		inactive	inactive	inactive	inactive	inactive
CCN(N=O)C(N)=O	inactive	inactive	inactive	inactive	inactive	inactive	inactive	inactive		inactive
Nc1c(Cl)cc([N+](=O)[O-])cc1Cl	inactive	inactive	inactive	inactive		inactive	inactive	inactive and 27.3 µM (active)	inactive	inactive
Oc1cc(Cl)c(Cl)cc1Cl	inactive	inactive	inactive	inactive	inactive	inactive	inactive	48.2 µM (active)		inactive
COP(=O)(OC)OC	inactive	inactive	inactive	inactive		inactive	inactive	inactive	inactive	inactive
CCOC(=O)C(C)OC(=O)c1cc(Oc2ccc(C(F)(F)F)cc2Cl)ccc1[N+](=O)[O-] (stereo not given)	inactive	inactive	inactive	inactive	inactive	inactive	inactive			inactive
CC(C)=CC1C(C(=O)OCc2coc(Cc3ccccc3)c2)C1(C)C (stereo not given)	inactive	inactive	inactive	inactive		inactive	inactive	48.6 µM (active)	inactive	inactive
